Tg IFNy HTS: blocks Toxoplasma gondii growth in the presence of IFN-gamma; AID 1259416; activity change, negative = inhibition, % (no concentration beside the values); 69,000 compounds, 3.8% hits; Toxoplasma gondii growth in IFN-gamma-treated host cells; stronger effect = lower value; in the data active means activity change below about -70%, passing the limit was not always enough;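 further: host cells are HeLa cells infected with Toxoplasma gondii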
Active calls of the source: *; i = inactive; ! = a repeat was not active. The entries come from a sample that favours hits as a whole.

SMILES	Tg IFNy HTS
COc1ccc(N2CCN(C(=O)Cn3ncc4c(N5CCCCC5)ncnc43)CC2)cc1	10
CN(Cc1nc2ccc(Cl)cc2[nH]1)C(=O)c1cnn2ccn(C)c12	4
Cc1ccc(C(=O)NCCc2sc(-c3ccc(Cl)cc3)nc2C)cc1	-82*
COc1ccc(-c2ccc(NC(=O)c3cccnc3)c(C)c2)c(OC)c1OC	-23
Cc1cnc(N2CCCn3c(CN4CCCC4)nnc3C2)nc1	-29
Cc1onc(-c2ccccc2)c1CNC(=O)c1ccccc1	29
Cc1ncsc1CCC(=O)NCc1csc(N2CCCC2)n1	-45
O=C(Nc1ccc(F)cc1)Nc1nc(SCc2ccc(F)cc2)ns1	-110*
Cc1ccc(NC(=O)CS(=O)CC(=O)NCC2OCCc3ccccc32)cc1Cl (stereo not given)	-66
Cc1noc(C)c1C(=O)NCc1ccc(-c2csnn2)cc1	18
O=C(COc1ccc(S(=O)(=O)Nc2ccc(F)cc2)cc1Cl)NCc1ccco1	-4
Cn1cc(CNC(Cn2ccnc2)c2ccccc2)c(-c2ccc3c(c2)OCCO3)n1 (stereo not given)	6
COc1ccc(-c2cc3c(=O)n(Cc4nc(-c5ccccc5OC)oc4C)ccn3n2)cc1OC	294
C[C@]12CCC3c4ccc(OS(=O)(=O)O)cc4CCC3C1CC[C@H]2O (stereo not given in full)	9
CCS(=O)(=O)N1CCC2(CC1)OC(=O)C(C)=C2C(=O)Nc1cccc(C)c1C	47
COCCN1CCO[C@@H]2CN(C(=O)CC3Cc4ccccc4C3)C[C@@H]2C1	3
C[C@@H]1CN([C@@H](C)CO)C(=O)c2cccc(NC(=O)Nc3ccc(F)cc3)c2O[C@H]1CN(C)S(=O)(=O)c1ccc(Cl)cc1	-53
O=C(c1ccno1)N1CC[C@H]2CN(Cc3ccc(Cl)cc3)S(=O)(=O)[C@@H]2CC1	2
COc1ccc(-n2c(=O)c(C(=O)NCC(C)C)c(O)c3cccnc32)cc1	13
Cc1nc(-c2ccccc2)c(NC(=O)c2ccccc2)s1	12
COc1ccc(-c2nc3c(s2)CN(S(=O)(=O)c2ccc(CC(C)C)cc2)CC3)cc1	11
Cc1cccc(NC(=O)CN2C(=O)CCc3cc(S(=O)(=O)N4CCC(C)CC4)ccc32)c1	-30
c1ccc(-c2cc3ncnc(NCc4ccc5c(c4)OCO5)c3s2)cc1	-105*
CC1CCN(c2ncnc3c2cnn3CC(=O)Nc2ccc(Cl)cc2F)CC1	82
S=C(NCCc1csc2ccccc12)Nc1ccc(Cl)cc1	52
SMILES	Tg IFNy HTS
CN1CC2(CCCN(Cc3cccc(OCC(=O)O)c3)C2)OC1=O (stereo not given)	2
c1nc(NCC2CNCCOC2)c2ccsc2n1 (stereo not given)	5
CCCOCCN1CCN(c2ncc(C)c(N(C)C)n2)CC1	-4
Cc1cnc(N2CCC3(CC2)CC(=O)N(C)c2ccccc23)nc1	-1
C[C@@H]1CN([C@@H](C)CO)C(=O)c2cc(NC(=O)Nc3ccc4c(c3)OCO4)ccc2O[C@@H](C)CCCCO[C@H]1CN(C)S(=O)(=O)c1ccccc1	106
CCN1C(=O)CCc2cc(NS(=O)(=O)c3cccc(F)c3)ccc21	194
c1ccc(Cn2c3ccccc3c3ccccc32)cc1	-16
CCC(=O)Nc1ccc(OCC(=O)N2CCO[C@@H]3CCCC[C@H]32)cc1	-1
CO[C@H]1CN(C)C(=O)c2cc(NC(=O)c3cnccn3)ccc2OC[C@@H](C)NC[C@@H]1C	0
C=CCC(O)(CC=C)CN1CC(C(=O)O)CC1=O (stereo not given)	3
COC(=O)Nc1nc2ccc(S(=O)c3ccccc3)cc2[nH]1 (stereo not given)	-75*!
CO[C@H]1[C@H](NC(=O)c2cccc(F)c2)c2ccccc2C12CCN(Cc1nc(C(C)C)cs1)CC2	-5
CCOc1ncccc1-c1cc(CC)nc(N(C)C)n1	6
CCC(=O)Nc1ccc(NC(=O)C(C)N2CCCC2=O)cc1Cl (stereo not given)	99
CCOC(=O)c1c(NC(=O)CC)sc(C(=O)OC(C)C)c1C	6
COc1cc(OC)cc(-c2nnc(NC(=O)c3cc(C)nc4c3c(C)nn4C)s2)c1	-1
CC(Cc1cccnc1)Nc1nccc(-c2cnn(-c3ccccc3F)c2)n1 (stereo not given)	-72*
Cc1nc(-c2cccs2)sc1-c1ccnn1C(=O)NC(C)C	98
FC(F)(F)c1ccc2nc(SCc3cc(Cl)cc4c3OCOC4)[nH]c2c1	-81*
Cc1nc(C)c(CC(=O)NCc2ccc(-c3[nH]ncc3C(=O)N3CCOCC3)cc2)s1	-11
COc1ccc(-c2nc3c(s2)CN(S(=O)(=O)c2ccc(C)c(C)c2)CC3)cc1OC	-98*
O=C(Nc1ccn(Cc2ccc(Cl)cc2Cl)n1)c1ccc(F)cc1	-97*

Bioassay records as filed in PubChem.
